The test system of this experiment is primary human hepatic stellate cells (donor 1). Put plainly: scaled lipid accumulation score (0 = DMSO-like, 1 = nortriptyline-like); higher = stronger HSC inactivation (lipid re-accumulation), active = hit call of the paper. The conditions noted are these: 48 h.
[1] abbreviates: library stock concentration: 1 mM.
The mark [2] stands for this setting: library stock concentration: 10 mM.
[3] abbreviates: library stock concentration: 3.33 mM.
[4] abbreviates: library stock concentration: 80 uM.
Setting [5] is: library stock concentration: 400 uM.
[6] abbreviates: library stock concentration: 2 mM.

The record followed here is the supplement of paper PMC9135407.

The structures appear in SMILES notation. Where a name gives a salt, the structure may show the parent alone. About 620 (11%) of roughly 5,800 compounds showed activity. The sample as a whole holds a higher share of actives than the screen did. Unmarked numbers belong to inactive results.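 Rule for the calls: active = score above a cut-off or among the top three wells of a plate; in these data no inactive exceeds 0.85.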

As for `CCCCCCC(Sc1nc(Cl)cc(NCc2ccc(-c3ccccc3)cc2)n1)C(=O)O` (stereo unspecified), the “scaled lipid accumulation score” value under setting [1] was at most 0.
On the same count and under the same terms, the same measure for `CCCCCC(=O)CCC1C(=O)C=CC1C/C=C\CCCC(=O)O` (stereo unspecified) [13,14-dihydro-15-keto Prostaglandin J2]: at most 0; for `CCCCC[C@H](O)/C=C/[C@H]1OC(O)C[C@H](O)[C@@H]1C/C=C\CCCC(=O)O` (stereo partly specified) [Thromboxane B2]: at most 0.
Turning to `CC(C)CCN1C(=O)N(CCN(C)C)C(=O)C12CCN(Cc1cn(C)c3ccccc13)CC2`, the “scaled lipid accumulation score” value under setting [2] was 0.692 (active).
For `C[C@@H]1[C@H](O)[C@@H](C)/C=C/C=C/C=C/C=C/C=C/C=C/C=C/[C@H](O[C@@H]2O[C@H](C)[C@@H](O)[C@H](N)[C@@H]2O)C[C@@H]2O[C@](O)(C[C@@H](O)C[C@@H](O)[C@H](O)CC[C@@H](O)C[C@@H](O)CC(=O)O[C@H]1C)C[C@H](O)[C@H]2C(=O)O` [Amphotericin B], the “scaled lipid accumulation score” value was 0.003. Under setting [3], the “scaled lipid accumulation score” value is 0.002. Also, the “scaled lipid accumulation score” value under setting [2] was at most 0.
Consider `C[C@@H]1[C@H](O)[C@@H](C)/C=C/C=C/C=C/C=C/C=C/C=C/C=C/[C@H](O[C@@H]2O[C@H](C)[C@@H](O)[C@H](N)[C@@H]2O)C[C@@H]2O[C@](O)(C[C@@H](O)C[C@@H](O)[C@H](O)CC[C@@H](O)C[C@@H](O)CC(=O)O[C@H]1C)C[C@H](O)[C@H]2C(=O)O` [Amphotericin b], for which the “scaled lipid accumulation score” value under setting [2] was at most 0.
In the case of `S=C(Nc1ccccc1)Nc1nccs1` [1-Phenyl-3-(2-thiazolyl)-2-thiourea], the “scaled lipid accumulation score” value under setting [2] was at most -0.055.
As for `COc1cccc(Nc2c(C(N)=O)cnc3c(C)cc(S(=O)(=O)c4cccc(C(=O)N(C)C)c4)cc23)c1`, the “scaled lipid accumulation score” value by setting is: under setting [3], at most 0; under setting [2], at most 0.
`CCCCCC(O)C=CC1C(O)CC(=O)C1CCCCCCC(=O)O` [15(R)-Prostaglandin E1]: the “scaled lipid accumulation score” value under setting [1] is at most 0.
Same read-out and setting: the same measure for `CCCCCC(O)C=CC1C(O)CC(=O)C1CCCCCCC(=O)O` (stereo unspecified) [8-iso Prostaglandin E1]: at most 0.
For `COc1cc(C)c(Sc2cnc(NC(=O)c3ccc(CNC(C)C(C)C)cc3)s2)cc1C(=O)N1CCN(C(C)=O)CC1` (stereo unspecified) [listing 1 of 2 here], the “scaled lipid accumulation score” value runs as follows: under setting [4], 0.006; under setting [5], at most 0; under setting [6], 0.398.
Regarding `COc1cc(C)c(Sc2cnc(NC(=O)c3ccc(CNC(C)C(C)C)cc3)s2)cc1C(=O)N1CCN(C(C)=O)CC1` (stereo unspecified) [listing 2 of 2 here], the “scaled lipid accumulation score” value under setting [2] is 0.891 (active).
As for `COc1cc(C)c(Sc2cnc(NC(=O)c3ccc(CNC(C)C(C)(C)C)cc3)s2)cc1C(=O)N1CCN(C(C)=O)CC1` (stereo unspecified), the “scaled lipid accumulation score” value runs as follows: under setting [4], at most -0.009; under setting [5], at most -0.009; under setting [6], 0.095; under setting [2], 0.769.
Turning to `C[C@@H](CN1CCC(Cc2ccccc2)CC1)[C@@H](O)c1ccc(O)cc1` [Ro 25-6981 maleate], the “scaled lipid accumulation score” value under setting [2] is 0.284.
Same read-out and setting: in the case of `C[C@@H](CN1CCC(Cc2ccccc2)CC1)[C@@H](O)c1ccc(O)cc1` [Ro 25-6981 hydrochloride] it was at most 0.
For `CC(C(O)c1ccc(O)cc1)N1CCC(Cc2ccccc2)CC1` (stereo unspecified) [Ifenprodil], the “scaled lipid accumulation score” value is, setting by setting: (library stock concentration: 6.1 mM) 0.223; (library stock concentration: 9.6 mM) 0.096.
For `CC(C(O)c1ccc(O)cc1)N1CCC(Cc2ccccc2)CC1` (stereo unspecified) [Ifenprodil Tartrate], the “scaled lipid accumulation score” value is at most 0 under setting [3] and 0.077 under setting [2].
As for `CC(C(O)c1ccc(O)cc1)N1CCC(Cc2ccccc2)CC1.CC(C(O)c1ccc(O)cc1)N1CCC(Cc2ccccc2)CC1.O=C(O)C(O)C(O)C(=O)O` (stereo unspecified) [Ifenprodil tartrate], the “scaled lipid accumulation score” value under setting [2] was 1.11 (active).
As for `CC(C(O)c1ccc(O)cc1)N1CCC(Cc2ccccc2)CC1` (stereo unspecified) [Ifenprodil tartrate], the “scaled lipid accumulation score” value was 0.252.
On to `CC(C(O)c1ccc(O)cc1)N1CCC(Cc2ccccc2)CC1` (stereo unspecified) [Ifenprodil hemitartrate], for which, under setting [2], the “scaled lipid accumulation score” value is 0.45.
Regarding `Nc1nc(=S)c2ncn([C@@H]3O[C@H](CO)[C@@H](O)[C@H]3O)c2[nH]1` [Thioguanosine], the “scaled lipid accumulation score” value is 0.076.
On to `CCCCC[C@H](O)/C=C/[C@@H]1[C@H](CCCCCCC(=O)O)[C@@H](O)C[C@H]1O` [8-iso Prostaglandin F1.alpha.], for which, under setting [1], the “scaled lipid accumulation score” value is at most 0.
Still for that read-out and setting: the same measure for `CCCCC/C=C\C/C=C\C/C=C\CCCCC(=O)O` [.gamma.-Linolenic Acid]: 0.011.
Regarding `CCCCC/C=C\C/C=C\C/C=C\CCCCC(=O)O` [Gamma-linolenic acid (18:3 n-6)], the “scaled lipid accumulation score” value under setting [1] was 0.024.
Turning to `OCCOCCN1CCN(C(c2ccccc2)c2ccc(Cl)cc2)CC1` (stereo unspecified) [Hydroxyzine pamoate], the “scaled lipid accumulation score” value is 0.044 (library stock concentration: 2.6 mM) and 0.142 under setting [2].
As for `OCCOCCN1CCN(C(c2ccccc2)c2ccc(Cl)cc2)CC1` (stereo unspecified) [Hydroxyzine 2HCl], the “scaled lipid accumulation score” value runs as follows: under setting [3], 0.1; under setting [2], 0.631.
Regarding `OC(CCCN1CCCCC1)(c1ccccc1)c1ccccc1` [Diphenidol hydrochloride], the “scaled lipid accumulation score” value was 0.315.
As to `OC(CCCN1CCCCC1)(c1ccccc1)c1ccccc1` [Diphenidol HCl], the “scaled lipid accumulation score” value by setting is: under setting [3], at most 0; under setting [2], 0.007.
